5 compounds from PubChem BioAssay can be followed below.

Test [1] concerns Human papillomavirus type 1a protein E7 (residues 44-93). Put plainly: small molecules binding HPV E7 44-93 – biochemical, small-molecule microarray, residues 44-93, 635 nm fluorescence, primary screen (AID 1108).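 Further: E7 fragment applied at 1 µg/mL in TBST for 1 h at 4 C; score combines spot fluorescence with its signal to noise ratio.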 As to conditions: fluorescence 635 nm, higher = more signal.
A short description of test [2]: hepatitis C replication reporter changes, two-sided – Huh7 cells, luciferase reporter, HCV replication inhibitor project, primary screen (AID 1109).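 Further: huh7 hepatoma cells harbouring a luciferase neomycin HCV replicon reporter; luciferase luminescence as measure of HCV replicon replication; test concentration not given here.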 As to conditions: Huh7 HCV replicon luciferase reporter, 48 h; higher = more signal. A general note: In a reporter assay the amount or activity of a reporter protein is the signal.
Test [3] addresses Left-right determination factor 2 (Homo sapiens) (UniProt O00292). The test can be described thus: small molecules binding LEFTY2 protein – biochemical, small-molecule microarray, 635 nm fluorescence scan, primary screen (AID 1110). Conditions: higher = more signal.
Test [4] addresses Calmodulin-1 (Homo sapiens) (UniProt P0DP23). The test can be described thus: small molecules binding calmodulin-1 with EGTA – biochemical, small-molecule microarray, Cy5-labelled CALM1, profiling panel (AID 1111).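 Further: labelled calmodulin applied in Tris saline Tween buffer holding calcium plus EGTA and DTT.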 Conditions: Cy5-CALM1 binding fluorescence, higher = more signal.
Test [5] shares this target. Put plainly: small molecules binding Ca-loaded calmodulin-1 – biochemical, small-molecule microarray, Cy5-labelled CALM1, plus calcium, artefact control for SMM control-protein annotation, profiling panel (AID 1112).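 Further: score merges spot fluorescence with signal to noise from triplicate slides.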 Conditions: Cy5-CALM1 binding fluorescence, higher = more signal.
Test [6] can be described thus: probe aWnt5a binding to arrayed compounds – biochemical, biotinylated probe, 635/667 nm fluorescence, primary screen (AID 1113).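 Further: score merges 667 nm fluorescence intensity with signal-to-noise per printed feature.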 Conditions: small-molecule microarray, higher = more signal.
Test [7] is described as follows: probe aShh binding to arrayed compounds – biochemical, biotinylated probe, 635/667 nm fluorescence, primary screen (AID 1114).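 Further: probe is biotin-labelled aShh protein from a stem cell growth factor screen; measures binding of labelled protein to compounds printed on the slide; score merges feature fluorescence at 667 nm with signal-to-noise.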 Conditions: small-molecule microarray, higher = more signal.
The nature of test [8]: probe aNog binding to arrayed compounds – biochemical, biotinylated probe, 635/667 nm fluorescence, primary screen (AID 1115).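 Further: probe is biotinylated aNog protein used at 0.15 µg/mL for 1 h at 4 C; z-score combines 667 nm fluorescence of each spot with its signal to noise.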 Conditions: small-molecule microarray, higher = more signal.
The target in test [9] is Torsin-1A-interacting protein 1 (Homo sapiens) (UniProt Q5JTV8). The test can be described thus: compound microarray binding of lysate hLAP1 – cell lysate, small-molecule microarray, COS7 lysate, 635/667 nm fluorescence, primary screen (AID 1116). Conditions: 635 nm fluorescence, higher = more signal.
Torsin-1A-interacting protein 1 (Homo sapiens), sequence (Q5JTV8 whole entry, looked up): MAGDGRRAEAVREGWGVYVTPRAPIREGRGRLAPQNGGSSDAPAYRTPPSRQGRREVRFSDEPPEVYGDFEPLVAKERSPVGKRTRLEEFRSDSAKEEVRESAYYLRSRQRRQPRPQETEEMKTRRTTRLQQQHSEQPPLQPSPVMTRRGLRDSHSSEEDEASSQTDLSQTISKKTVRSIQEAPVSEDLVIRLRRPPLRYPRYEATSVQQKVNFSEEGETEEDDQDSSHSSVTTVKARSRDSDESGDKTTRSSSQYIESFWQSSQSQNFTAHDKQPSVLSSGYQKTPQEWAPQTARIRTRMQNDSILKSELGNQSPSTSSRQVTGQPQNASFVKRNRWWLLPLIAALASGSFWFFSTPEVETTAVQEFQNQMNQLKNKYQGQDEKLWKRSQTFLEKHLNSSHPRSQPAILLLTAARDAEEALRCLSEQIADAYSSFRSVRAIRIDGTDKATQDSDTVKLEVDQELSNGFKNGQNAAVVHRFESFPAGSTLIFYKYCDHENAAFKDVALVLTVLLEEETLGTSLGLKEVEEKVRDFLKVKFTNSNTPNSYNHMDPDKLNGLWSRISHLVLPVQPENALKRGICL
The target in test [10] is Alpha-bungarotoxin (Bungarus multicinctus) (UniProt P60615). Put plainly: compounds binding labelled alpha-BTX control protein – biochemical, small-molecule microarray, Alexa647 label, 635/667 nm fluorescence, artefact control for SMM control protein annotation, profiling panel (AID 1117). As to conditions: alpha-BTX-A647 binding fluorescence, higher = more signal.
Alpha-bungarotoxin (Bungarus multicinctus), sequence (P60615 whole entry, looked up): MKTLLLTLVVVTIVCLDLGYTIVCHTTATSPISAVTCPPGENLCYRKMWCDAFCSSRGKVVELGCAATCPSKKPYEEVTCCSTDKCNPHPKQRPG
The next test concerns the target Albumin (Bos taurus) (UniProt P02769). The test can be described thus: compounds binding labelled BSA control protein – biochemical, small-molecule microarray, Alexa647 label, 635/667 nm fluorescence, artefact control for SMM control protein annotation, profiling panel (AID 1118).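 Further: score merges 667 nm emission intensity and signal-to-noise per printed compound spot.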 Conditions: BSA-A647 binding, fluorescence 635 nm, higher = more signal.
Test [11] is described as follows: probe aXIP binding to arrayed compounds – biochemical, NeuroSMM set, 635/667 nm fluorescence, primary screen (AID 1119).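 Further: probe is the protein aXip251-270 applied at 1 µg/mL to compound-printed slides; binding of probe to printed compounds measured as 667 nm fluorescence plus signal to noise.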 As to conditions: small-molecule microarray, higher = more signal, called active from +8 up or from −8 down.
The nature of test [12]: probe aNOTCH3 binding on compound microarray – biochemical, small-molecule microarray, 635/667 nm fluorescence, primary screen (AID 1120).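 Further: probe is a biotin-tagged antibody raised against NOTCH3 rather than NOTCH3 protein; score merges spot fluorescence near 667 nm with spot signal to noise.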 As to conditions: higher = more signal.
Test [13] in a line: probe aNOTCH2 binding on compound microarray – biochemical, small-molecule microarray, 635/667 nm fluorescence, primary screen (AID 1121).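 Further: score merges feature fluorescence read at 667 nm with its signal to noise.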 Conditions: higher = more signal.
Test [14] has as its target Carbonic anhydrase 2 (Homo sapiens) (UniProt P00918). Put plainly: compounds binding carbonic anhydrase 2 – biochemical, small-molecule microarray, Alexa647-labelled CAII, profiling panel (AID 1122). Conditions: CAII-A647 binding fluorescence, higher = more signal.
A short description of test [15]: COS7 lysate on small-molecule microarray, probe aHis, 635 nm (AID 1123).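 Further: z-score combines 667nm fluorescence intensity with signal-to-noise per printed compound spot.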 As to conditions: COS7 cell lysate, fluorescence, higher = more signal.
Test [16] in a line: probe aLAP1 signal on lysate-treated microarray – cell lysate, small-molecule microarray, COS7 lysate, primary screen (AID 1124).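 Further: lysate comes from COS7 cells expressing LAP1 and is applied at 0.3 µg/mL; score merges spot fluorescence near 667 nm with signal-to-noise over triplicate slides.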 Conditions: probe aLAP1, fluorescence, higher = more signal.
The subject of the next test is Sam68 (KHDRBS1). Put plainly: compounds binding KHDRBS1 protein – biochemical, small-molecule microarray, 635 nm fluorescence, primary screen (AID 1125).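 Further: score merges 667 nm channel intensity with signal to noise over triplicate slides.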 Conditions: higher = more signal.
Test [17] has as its system Chordin-like protein 2 (CHRDL2). The test can be described thus: compounds binding chordin-like 2 – biochemical, small-molecule microarray, 635 nm fluorescence, primary screen (AID 1126).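 Further: printed compound slides probed with Chrdl2 protein at 4 µg/mL for 1 h at 4 C; score merges 667 nm emission intensity with signal to noise over three replicate slides.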 Conditions: fluorescence 635 nm, higher = more signal.
Test [18] addresses Concanavalin-A (Canavalia ensiformis) (UniProt P02866). Put plainly: compounds binding concanavalin A lectin – biochemical, small-molecule microarray, Alexa647 label, 635 nm, artefact control for SMM control protein annotation, primary screen (AID 1127).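 Further: z combines 667 nm emission intensity with signal-to-noise across three replicate slides.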 As to conditions: ConA-A647 binding fluorescence, higher = more signal.

Each structure is given as a SMILES string. The source made the active and inactive calls.

Left-right determination factor 2 (Homo sapiens), sequence (O00292 whole entry, looked up): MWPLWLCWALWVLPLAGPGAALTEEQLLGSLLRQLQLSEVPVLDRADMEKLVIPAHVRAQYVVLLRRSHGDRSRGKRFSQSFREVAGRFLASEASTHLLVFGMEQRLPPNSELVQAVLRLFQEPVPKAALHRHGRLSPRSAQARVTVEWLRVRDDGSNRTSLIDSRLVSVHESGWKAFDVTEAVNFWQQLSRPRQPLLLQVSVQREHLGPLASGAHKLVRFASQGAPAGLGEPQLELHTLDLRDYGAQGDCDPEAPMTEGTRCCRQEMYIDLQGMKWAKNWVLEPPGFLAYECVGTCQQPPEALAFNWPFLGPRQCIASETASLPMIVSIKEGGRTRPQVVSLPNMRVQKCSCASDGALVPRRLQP
Concanavalin-A (Canavalia ensiformis), sequence (P02866 whole entry, looked up): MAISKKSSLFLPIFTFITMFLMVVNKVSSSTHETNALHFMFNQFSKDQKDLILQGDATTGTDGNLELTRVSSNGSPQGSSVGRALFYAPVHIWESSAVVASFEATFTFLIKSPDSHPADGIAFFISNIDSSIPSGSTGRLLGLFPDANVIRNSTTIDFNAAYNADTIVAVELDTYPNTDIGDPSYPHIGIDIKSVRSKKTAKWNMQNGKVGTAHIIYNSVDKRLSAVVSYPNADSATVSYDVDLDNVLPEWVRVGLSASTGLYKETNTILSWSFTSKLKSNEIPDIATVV
Albumin (Bos taurus), sequence (P02769 whole entry, looked up): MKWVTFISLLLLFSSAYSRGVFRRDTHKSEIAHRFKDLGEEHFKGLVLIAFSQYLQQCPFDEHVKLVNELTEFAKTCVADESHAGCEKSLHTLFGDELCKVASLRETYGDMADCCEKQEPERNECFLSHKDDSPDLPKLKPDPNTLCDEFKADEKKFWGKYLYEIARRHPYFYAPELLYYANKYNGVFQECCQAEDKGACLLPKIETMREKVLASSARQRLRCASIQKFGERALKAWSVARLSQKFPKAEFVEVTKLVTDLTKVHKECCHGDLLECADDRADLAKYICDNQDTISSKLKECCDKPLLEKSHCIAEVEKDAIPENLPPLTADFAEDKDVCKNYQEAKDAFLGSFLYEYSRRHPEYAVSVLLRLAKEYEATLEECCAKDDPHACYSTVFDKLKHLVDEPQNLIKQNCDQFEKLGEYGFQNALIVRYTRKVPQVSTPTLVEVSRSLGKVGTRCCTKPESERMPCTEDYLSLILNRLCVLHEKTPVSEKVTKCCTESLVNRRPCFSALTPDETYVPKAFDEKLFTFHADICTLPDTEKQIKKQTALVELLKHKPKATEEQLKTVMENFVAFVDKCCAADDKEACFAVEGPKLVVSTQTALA

As for `COCCCNC(=O)[C@@]1(c2ccc([N+](=O)[O-])cc2)CC(=O)N(C2CCCCC2)[C@@H]1c1ccc(CO)cc1`, the composite z-score was 0.361 in test [1]; -0.256 in [3]; -0.702 in test [4]; -0.762 in test [5]; -0.418 in test [6]; -0.8 in test [7]. Besides, the composite z-score is -0.811 in [8]; -0.218 in [9]; -0.374 in test [10]; 0.502 with Albumin (Bos taurus); -0.391 in test [12]; -0.272 in [13]. Moreover, the composite z-score in test [14] was 0.672; in test [15], 2.28; in test [16], 1.63; in the test on Sam68 (KHDRBS1), 0.0163; in test [17] it was -0.264; in test [18], -0.194. For the same compound, in [2], the z-score was -0.558. The composite Z-score in test [11] was -0.0867 (inactive).
Regarding `COCCOC(=O)N1C(=O)[C@@]2(c3cc(C#CC4=CCCCC4)ccc31)[C@H](C(=O)NC[C@H](O)c1ccccc1)[C@H]1C(=O)O[C@H](c3ccccc3)[C@H](c3ccccc3)N1[C@@H]2c1ccc(OCCO)cc1`, the composite z-score was 1.41 in test [1]; 0.537 in [3]; 0.774 in test [4]; -0.206 in [5]; 0.0115 in test [6]; -0.279 in test [7]. The composite z-score in test [8] was 0.165; in test [9], 1; in [10], 1.28; in the test with Albumin (Bos taurus), 0.723; in test [12], 0.0739; in test [13], -0.0986. Moreover, the composite z-score was 0.224 in test [14]; 1.9 in [15]; -0.0647 in [16]; 1.3 in the test on Sam68 (KHDRBS1); 0.629 in [17]; 1.12 in test [18]. Also, the z-score in test [2] is -2.08. Also, the composite Z-score in test [11] is -0.0384 (inactive).
For `CCCC[C@@H]1C[C@H]1[C@@H](NC(=O)c1cccs1)c1ccc(Cl)cc1`, the composite z-score is -0.416 in [1]; -1.19 in test [3]; 0.27 in [4]; 0.696 in test [5]; 0.0095 in [6]; -0.0578 in test [7]. The composite z-score is 0.46 in [8]; -0.939 in [9]; -1.37 in [10]; 0.804 with Albumin (Bos taurus); -0.201 in test [12]; -0.0956 in test [13]. Besides, the composite z-score in test [14] was -0.346; in test [15] it was 1.08; in test [16], -0.0875; in the test with Sam68 (KHDRBS1), -0.858; in [17] it was -1.66; in test [18], -0.782. The compound further returned a z-score in [2] of -1.27. In test [11], the composite Z-score was 2.33 (inactive).
For the compound `[N-]=[N+]=NCc1ccccc1C[C@]1(C(=O)N2CCCCC2)N=C(c2ccc(OCCCO)cc2)O[C@H]1c1ccccc1CN=[N+]=[N-]`, the composite z-score was 1.41 in test [1]; -0.406 in test [3]; 1.67 in [4]; 0.855 in test [5]; 0.0375 in test [6]; 0.503 in [7]. Also, the composite z-score in test [8] was 1.25; in test [9], 1.95; in test [10], 1.11; with Albumin (Bos taurus) it was 0.899; in test [12], 0.268; in [13], -0.0817. The composite z-score is 0.441 in test [14]; 2.56 in [15]; 0.796 in test [16]; 1.29 in the test with Sam68 (KHDRBS1); -0.914 in test [17]; 1.04 in test [18]. The compound also showed a z-score in [2] of -2.73. In [11], the composite Z-score was 0.375 (inactive).
With `COc1cc(CO)cc(I)c1O[C@H]1C=C(C(=O)NCCO)C[C@@H](N(CC2CCCCC2)C(=O)c2cc3ccccc3oc2=O)[C@@H]1O`, the composite z-score in test [1] is -0.376; in test [3] it was 0.252; in test [4], 0.0059; in test [5], -0.857; in [6] it was -0.185; in [7], -0.0904. The composite z-score in test [8] is -0.446; in test [9], 0.646; in test [10], -0.431; in the test with Albumin (Bos taurus), -0.0129; in [12], 0.0158; in test [13] it was -0.12. The composite z-score in test [14] was -0.0979; in test [15], 0.14; in test [16], 0.379; with Sam68 (KHDRBS1), -0.461; in test [17] it was 0.538; in test [18], 0.358. The compound further registered a z-score in test [2] of 0.806. Also, the composite Z-score in [11] is 0.577 (inactive).
